Reference: PubChem BioAssay (NCATS)
Records with an inconclusive call do not appear. Active and inactive are the calls of the source. The call rests on the fitted dose curve; in most records, active means well fitted curve in the direction sought with a large enough effect; inconclusive means small, poorly fitted or top-dose-only effect, or another doubt; inactive means no such curve, though single readings can be large; an effect the other way counts as inactive or inconclusive.

Key:
CRL-7250 = normal cell line; assay: Cytotoxic Profiling of Annotated Libraries Using Quantitative High-Throughput Screening (AID 1296008); conditions: Five cell lines viability, CellTiter-Glo ATP luminescence, 48-72 h; max response: hits give low values; further: nearly all actives have a fitted effect of over 60% in size; on max response: on the % scale 0 is the no-effect control and ±100 the full control effect
Method in brief: (§1)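 Compounds were pin-transferred onto cells and incubated 48 or 72 hr at 37 degree Celsius, 95% humidity. CellTiter-Glo was added, plates sat 10 min at room temperature, then ATP-coupled luminescence was imaged as the viability read-out.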

HEK293 = assay: as above; conditions: Five cell lines viability, CellTiter-Glo ATP luminescence, 48-72 h; max response: hits give low values
Method in brief: as §1

HaCat [1] = assay: as above; conditions: Five cell lines viability, CellTiter-Glo ATP luminescence, 48-72 h; max response: hits give low values
Method in brief: as §1

KB-3-1 = assay: as above; conditions: Five cell lines viability, CellTiter-Glo ATP luminescence, 48-72 h; max response: hits give low values
Method in brief: as §1

NIH3T3 [2] = assay: as above; conditions: Five cell lines viability, CellTiter-Glo ATP luminescence, 48-72 h; max response: hits give low values
Method in brief: as §1

MCC-13 = assay: qHTS assay to identify novel small-molecules to repurpose for Merkel cell carcinoma treatment (AID 1296009); conditions: MCC and control cell lines, CellTiter-Glo viability, 72 h; series mostly up to 46 µM; further: nearly all actives have a fitted effect of over 60% in size
Method in brief: (§2)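 Cells exposed to NPC (8-point) and MIPE (11-point) compound dilutions for 72 hr at 37 degree celsius; viability read by CellTiter-Glo luminescence, normalized to no-cell and DMSO in-plate controls.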

MCC-26 = assay: as above; conditions: MCC and control cell lines, CellTiter-Glo viability, 72 h; series mostly up to 46 µM
Method in brief: as §2

MKL-1 = assay: as above; conditions: MCC and control cell lines, CellTiter-Glo viability, 72 h; series mostly up to 46 µM
Method in brief: as §2

MKL-2 = assay: as above; conditions: MCC and control cell lines, CellTiter-Glo viability, 72 h; series mostly up to 46 µM
Method in brief: as §2

UISO = assay: as above; conditions: MCC and control cell lines, CellTiter-Glo viability, 72 h; series mostly up to 46 µM
Method in brief: as §2

WaGa = assay: as above; conditions: MCC and control cell lines, CellTiter-Glo viability, 72 h; series mostly up to 46 µM
Method in brief: as §2

C33A = assay: Primary qHTS to identify gynecologic anti-cancer compounds using libraries of approved drugs and bioactive compounds (AID 1345084); conditions: Gynecologic cancer cell panel viability, ATPlite luminescence, 48 h; series mostly up to 57.5 µM; further: on the % scale 0 is the no-effect control and ±100 the full control effect; nearly all actives have a fitted effect of over 55% in size
Method in brief: (§3)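 Cytotoxicity screen measuring ATP content by luciferase luminescence. Each compound is applied at five concentrations for 48 h at 37 C with 5% CO2.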

CAOV3 = assay: as above; conditions: Gynecologic cancer cell panel viability, ATPlite luminescence, 48 h; series mostly up to 57.5 µM
Method in brief: as §3

CASKI = assay: as above; conditions: Gynecologic cancer cell panel viability, ATPlite luminescence, 48 h; series mostly up to 57.5 µM
Method in brief: as §3

Es-2 = assay: as above; conditions: Gynecologic cancer cell panel viability, ATPlite luminescence, 48 h; series mostly up to 57.5 µM
Method in brief: as §3

HeLa = assay: as above; conditions: Gynecologic cancer cell panel viability, ATPlite luminescence, 48 h; series mostly up to 57.5 µM
Method in brief: as §3

W2 = assay: qHTS profiling for inhibitors of Plasmodium falciparum proliferation (AID 504749);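 further: 0% = DMSO vehicle and full inhibition = artemisinin control; nearly all actives have a fitted effect of over 60% in size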; conditions: P. falciparum in erythrocytes, SYBR Green DNA, 72 h; series mostly up to 28.7 µM
Method in brief: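 P. falciparum-infected erythrocytes (0.3% parasitemia, 2.5% hematocrit final) were exposed to compounds for 72 h at 37 C in 5% CO2, then lysed with SYBR Green buffer overnight at room temperature; parasite DNA fluorescence was normalized to artemisinin and DMSO controls.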

HACAT [3] = assay: qHTS assay to identify novel small-molecules to repurpose for Merkel cell carcinoma treatment (AID 1296009); conditions: MCC and control cell lines, CellTiter-Glo viability, 72 h; at 44.8 µM (top of the series) unless noted; further: nearly all actives have a fitted effect of over 60% in size
Method in brief: as §2

NIH3T3 [4] = assay: as above; conditions: MCC and control cell lines, CellTiter-Glo viability, 72 h; at 44.8 µM (top of the series)
Method in brief: as §2

O=C1C(=O)c2ccccc2C(O)=C1C1CCC(c2ccc(Cl)cc2)CC1 (configuration not stated)
inactive: max response (CRL-7250) 1.68% | max response (HEK293) 0.597% | max response (HaCat [1]) -2.46% | max response (KB-3-1) -5.6% | max response (NIH3T3 [2]) 2.17% | Potency (MCC-13) | Potency (MCC-26) | Potency (MKL-1) | Potency (MKL-2) | Potency (UISO) | Potency (WaGa) | Potency (C33A) | Potency (CAOV3) | Potency (CASKI) | Potency (Es-2) | Potency (HeLa)

CCC1NC(=O)c2cc(S(N)(=O)=O)c(Cl)cc2N1 (configuration not stated)
inactive: max response (CRL-7250) -0.729% | max response (HEK293) -0.132% | max response (HaCat [1]) -3.39% | max response (KB-3-1) -10.4% | max response (NIH3T3 [2]) 3.38% | Potency (MCC-13) | Potency (MCC-26) | Potency (MKL-1) | Potency (MKL-2) | Potency (UISO) | Potency (WaGa) | Potency (C33A) | Potency (CAOV3) | Potency (CASKI) | Potency (Es-2) | Potency (HeLa)

Cn1c(=O)c2[nH]c(Br)nc2n(C)c1=O
inactive: Potency (W2) | outcome (CRL-7250) | max response (HEK293) -7.38% | max response (HaCat [1]) -0.598% | max response (KB-3-1) -9.6% | max response (NIH3T3 [2]) -3.31% | Potency (MCC-13) | Potency (MCC-26) | Potency (MKL-1) | Potency (MKL-2) | Potency (UISO) | Potency (WaGa) | Potency (C33A) | Potency (CAOV3) | Potency (CASKI) | Potency (Es-2) | Potency (HeLa)

C=C[C@H]1CN2CC[C@H]1C[C@@H]2[C@@H](O)c1ccnc2ccc(OC)cc12
inactive: max response (CRL-7250) -2.42% | max response (HEK293) -4.02% | max response (HaCat [1]) -4.58% | max response (KB-3-1) -6.93% | max response (NIH3T3 [2]) 1.59% | Potency (MCC-13) | Potency (MCC-26) | Potency (MKL-1) | Potency (MKL-2) | Potency (UISO) | Potency (WaGa) | Potency (C33A) | Potency (CAOV3) | Potency (CASKI) | Potency (Es-2) | Potency (HeLa)

CCN(CC)CCNC(=O)c1cc(Br)c(N)cc1OC
inactive: max response (CRL-7250) 3.66% | max response (HEK293) -7.62% | max response (HaCat [1]) -11.9% | max response (KB-3-1) -23.2% | max response (NIH3T3 [2]) -9.42% | Potency (MCC-13) | Potency (MCC-26) | Potency (MKL-1) | Potency (MKL-2) | Potency (UISO) | Potency (WaGa) | Potency (C33A) | Potency (CAOV3) | Potency (CASKI) | Potency (Es-2) | Potency (HeLa)

Cc1c[nH]c2ccccc12
inactive: Potency (W2) | outcome (CRL-7250) | max response (HEK293) 2.22% | outcome (HaCat [1]) | max response (KB-3-1) 8.35% | outcome (NIH3T3 [2]) | outcome (HACAT [3]) | Potency (MCC-13) | Potency (MCC-26) | Potency (MKL-2) | outcome (NIH3T3 [4]) | Potency (UISO) | Potency (C33A) | Potency (CAOV3) | Potency (CASKI) | Potency (Es-2) | Potency (HeLa)

CC(C(=O)O)c1cccc(Oc2ccccc2)c1 (configuration not stated)
inactive: max response (CRL-7250) -6.67% | max response (HEK293) -4.21% | max response (HaCat [1]) -15.2% | max response (KB-3-1) -5.06% | max response (NIH3T3 [2]) -0.596% | Potency (MCC-13) | Potency (MCC-26) | Potency (MKL-1) | Potency (MKL-2) | Potency (UISO) | Potency (WaGa) | Potency (C33A) | Potency (CAOV3) | Potency (CASKI) | Potency (Es-2) | Potency (HeLa)

CN(C)CCC[C@@]1(c2ccc(F)cc2)OCc2cc(C#N)ccc21
inactive: max response (CRL-7250) -3.32% | max response (HEK293) -9.91% | max response (HaCat [1]) -13.9% | max response (KB-3-1) -13.4% | max response (NIH3T3 [2]) 0.771% | Potency (MCC-13) | Potency (MCC-26) | Potency (MKL-1) | Potency (MKL-2) | Potency (UISO) | Potency (WaGa) | Potency (C33A) | Potency (CAOV3) | Potency (CASKI) | Potency (Es-2) | Potency (HeLa)

COc1cc(N)c(Cl)cc1C(=O)NC1CCN(Cc2ccccc2)CC1
inactive: outcome (CRL-7250) | max response (HEK293) -8.36% | max response (HaCat [1]) 1.83% | max response (KB-3-1) 3.83% | max response (NIH3T3 [2]) -4.33% | Potency (MCC-13) | Potency (MCC-26) | Potency (MKL-1) | Potency (MKL-2) | Potency (UISO) | Potency (WaGa) | Potency (C33A) | Potency (CAOV3) | Potency (CASKI) | Potency (Es-2) | Potency (HeLa)

CC1=C(C(=O)O)N2C(=O)[C@@H](NC(=O)[C@H](N)c3ccccc3)[C@H]2SC1
inactive: Potency (W2) | max response (CRL-7250) -2.3% | max response (HEK293) -2.48% | max response (HaCat [1]) 2.08% | max response (KB-3-1) 11.5% | max response (NIH3T3 [2]) 1.34% | Potency (MCC-13) | Potency (MCC-26) | Potency (MKL-1) | Potency (MKL-2) | Potency (UISO) | Potency (WaGa) | Potency (C33A) | Potency (CAOV3) | Potency (CASKI) | Potency (Es-2) | Potency (HeLa)

Cc1cccc(C)c1NC(=O)c1ccccc1C(=O)O
inactive: Potency (W2) | outcome (CRL-7250) | max response (HEK293) 0.24% | max response (HaCat [1]) 1.31% | max response (KB-3-1) -0.148% | max response (NIH3T3 [2]) -5.01% | Potency (MCC-13) | Potency (MCC-26) | Potency (MKL-1) | Potency (MKL-2) | Potency (UISO) | Potency (WaGa) | Potency (C33A) | Potency (CAOV3) | Potency (CASKI) | Potency (Es-2) | Potency (HeLa)

CCCCCCCCCCCCCCCC(=O)O
inactive: Potency (W2) | max response (CRL-7250) -4.95% | max response (HEK293) -5.26% | max response (HaCat [1]) -1.81% | max response (KB-3-1) 2.75% | max response (NIH3T3 [2]) 4.34% | Potency (MCC-13) | Potency (MCC-26) | Potency (MKL-1) | Potency (MKL-2) | Potency (UISO) | Potency (WaGa) | Potency (C33A) | Potency (CAOV3) | Potency (CASKI) | Potency (Es-2) | Potency (HeLa)
